Screening data (PubChem)
D1 antag – human D1 dopamine receptor antagonism; P21728; HEK293 TREx D1 cells, calcium flux, dopamine EC80; hits give low values; activity change, negative = inhibition, % at 10 µM; 3.2% of 360,000 active; in the data active = activity change below about -30%
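Compound effects on dopamine-evoked calcium signalling were measured in tetracycline-induced HEK293 Trex D1 cells. Dopamine at EC80 followed a 180 s compound pre-read, and fluorescence was tracked kinetically for 180 s more.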
D1 ag – human D1 receptor agonism. AID 504660. HEK293 T-REx D1 cells, calcium flux, agonist mode. 1% of 360,000 active. activation, % at 2 µM
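Agonism was scored from calcium flux recorded over 180 s (1 read/s) after pintool compound addition, following a 10-cycle baseline. Cells were inducible force-coupled HEK293 TREx D1, plated overnight at 30 C and loaded with no-wash calcium dye.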
TRHR PAM – TRH receptor (human) allosteric enhancement. P34981. TRHR cells, fluo-8 calcium fluorescence, EC20 TRH enhancement. enhancement, % at 2 µM. 0.66% of 360,000 active. AID 493056; in the data active = enhancement above about 30%
Target sequence (P34981 whole entry, looked up): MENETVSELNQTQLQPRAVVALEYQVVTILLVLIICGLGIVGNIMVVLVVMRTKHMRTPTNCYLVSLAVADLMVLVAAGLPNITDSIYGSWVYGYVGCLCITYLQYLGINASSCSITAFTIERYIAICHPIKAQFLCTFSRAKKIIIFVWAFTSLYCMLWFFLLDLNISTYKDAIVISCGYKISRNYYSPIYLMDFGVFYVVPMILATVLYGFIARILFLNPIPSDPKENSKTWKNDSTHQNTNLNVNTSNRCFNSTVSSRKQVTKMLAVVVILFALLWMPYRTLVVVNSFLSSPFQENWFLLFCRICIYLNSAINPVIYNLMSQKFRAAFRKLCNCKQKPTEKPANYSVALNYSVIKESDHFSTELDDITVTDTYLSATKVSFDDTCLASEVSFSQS
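Enhancer read-out: after compound pinning and an initial kinetic agonist-mode read, an EC20 of TRH (10 nM final) was injected and fluo-8 calcium signal (Ex 480/Em 530) followed at 1 s/cycle for 100 cycles in TRHR-expressing cells.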
D1 PAM – human D1 dopamine receptor positive modulation | P21728 | HEK293 TREx D1 cells, calcium flux, dopamine EC20 potentiation | potentiation, % at 10 µM | 0.036% of 360,000 active; in the data active = potentiation above about 30%
TRHR agonist – activates the human TRH receptor; 0.18% of 360,000 active; P34981; activation, % at 2 µM; TRHR cells, calcium flux fluo-8, FDSS agonist mode
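Fluo-8-loaded TRHR cells; 10 s baseline, compound added, kinetic Ca2+ fluorescence read 1/s, agonist mode.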
Of the large screens only hits and unclear results are named; the others gave an inactive call; ! = a repeat was not active. Most compounds without a hit are left out; they make up all but 4.6% or so of the library. Cut-off read from the data, not from the text of the source, unless noted: active = activation above about 30%; inactive = the rest.

COc1cc(Cl)c(C)cc1NC(=O)CCn1c(=O)c2cccn2c2cccnc21	none
O=C(NCc1ccccc1)c1ccc(C2SCC(=O)N2Cc2ccccc2)cc1 (configuration not stated)	D1 ag 34.1
O=C(Nc1cccc(C(=O)N2CCCCC2)c1)c1nsc2ccccc12	none
Fc1ccc(CNC(=S)NC2CCCCCC2)cc1	D1 antag -36
CCCn1c(=O)c(C(=O)OCC)c(O)c2cc(Br)ccc21	TRHR PAM 32
CCc1cc(=O)oc2c(C)c(OCC(=O)NCC3CCC(C(=O)O)CC3)ccc12 (configuration not stated)	D1 antag -66
Cc1nn(C(C)C)c(C)c1CN1CCC(C(=O)Nc2cccc(-c3cccc(F)c3)c2)CC1	D1 ag 32
CSc1ncc(Cl)c(C(=O)Nc2c(C(=O)c3ccc(C)cc3)oc3ccccc23)n1	none
CC(=O)c1c(C)[nH]c(C(=O)NCc2ccco2)c1C	D1 antag -64.5
Cc1c(Cl)cccc1NC(=O)C(=O)NNC(=O)c1ccccc1F	none
COc1ccc(C(=O)N2CCC(C(=O)Nc3ccc(Cl)cc3)CC2)cc1	D1 antag -42
COc1cnc(-c2ccccc2)nc1OC	none
O=C(Nc1ccc(Cl)cc1)N1CCC(c2ccccc2)C1 (configuration not stated)	D1 antag -33.1!
CC1CCN(CC(O)COC2CCC(C(C)(C)C)CC2)CC1 (configuration not stated)	none
CC(C)N1CCc2c(sc(NC(=O)c3ccc4ccccc4c3)c2C(N)=O)C1	TRHR agonist 30.7
COc1ccc(C)cc1NC(=O)NC(C)c1ccncc1 (configuration not stated)	D1 antag -32
Cc1ccc(OCC(=O)Nc2ccc(S(=O)(=O)N(C)C3CCN(C)CC3)cc2)c(C)c1	none
O=C(Nc1ccc(C(=O)N2CCN(c3ccccc3F)CC2)cc1)c1nsc2ccccc12	none
CSc1nn(Cc2cccc(Cl)c2)c(N(C(C)=O)C(C)=O)c1S(=O)(=O)c1ccccc1	D1 antag -61
CN1C(=O)NC(c2ccc([N+](=O)[O-])cc2)C2=C1CC(C)(C)CC2=O (configuration not stated)	none
CSc1nn(Cc2ccccc2C)c(NC(C)=O)c1S(=O)(=O)c1ccc(C)cc1	D1 antag -33
CCN(Cc1nc(-c2ccc(OC)c(OC)c2)no1)S(=O)(=O)c1ccc(OC)cc1	D1 antag -34
CC(Oc1ccc(F)cc1)C(=O)Nc1cc(-c2ccc(F)c(F)c2)no1 (configuration not stated)	D1 antag -41.3, D1 ag 110.8
c1ccc(N2CCN(c3ncnc4[nH]ncc34)CC2)cc1	D1 antag -34.6
COc1ccc(C=O)cc1Cn1cnc2c(cnn2C)c1=O	D1 antag -36
O=C(c1ccc([N+](=O)[O-])cc1)N(Cc1ccc(Cl)cc1)N1C(=O)CCCC1=O	TRHR agonist 36
CC1CCc2c(sc3ncnc(NCc4cccnc4)c23)C1 (configuration not stated)	none
Cc1ccc2nc(-c3c[nH]c4ccccc34)c(Nc3ccccc3C)n2c1	none
Cc1ccc(SCCN2CCN(CCc3ccccc3)CCC2=O)cc1	D1 antag -38
Cc1ccc(C(=O)N/N=C2/NC(=O)CC(C(=O)Nc3ccccc3)S2)cc1 (configuration not stated)	none
Cc1ccc(NC(=S)N(CCC(C)C)C(C)c2ccncc2)c(Cl)c1 (configuration not stated)	none
COc1ccc(OC)c(CNC(=O)c2cc3cc4ccc(OC)cc4nc3o2)c1	none
O=C1N/C(=N\S(=O)(=O)c2ccccc2)S/C1=C\c1cc([N+](=O)[O-])ccc1O	D1 ag 168, TRHR PAM 40, TRHR agonist 114
Clc1ccc(CCNc2nc3cc(Cl)c(Cl)cc3n3cnnc23)cc1	none
O=C(CN1CCC(C(=O)c2ccc(F)cc2)CC1)Nc1ccccc1	D1 antag -56
O=C1C2C(C(=O)N1/N=C/c1cc([N+](=O)[O-])c(O)cc1O)C1C=CC2C12CC2 (configuration not stated)	none
NC1=NC2(CCCCC2)N=C(Nc2ccc(Br)cc2)N1	D1 antag -37
CCc1cccc(NC(=O)Cn2nc3c4cc(F)ccc4n(Cc4cccc(C)c4)cc-3c2=O)c1	none
CCc1ccc2occ(CC(=O)Nc3c(C(=O)Nc4ccc(C)cc4)oc4ccccc34)c2c1	none
COc1ccc(NC(=O)CC2C(=O)N(C)C(=S)N2CCc2ccccc2)cc1 (configuration not stated)	D1 antag -41.2
Cc1ccc([N+](=O)[O-])cc1S(=O)(=O)NCC1COc2ccccc2O1 (configuration not stated)	none
COc1cccc(OCCSc2nc3ccccc3n2CC(=O)N2CCOCC2)c1	none
O=C(CN1C(=O)C2(SCC(=O)N2c2cccc(F)c2)c2ccccc21)NCc1ccccc1Cl (configuration not stated)	none
CCOC(=O)C1CCN(c2ncnc3c2c(-c2ccccc2)cn3-c2ccc(Cl)cc2)CC1	none
O=C(Cn1c(S(=O)(=O)Cc2ccccc2)nc2ccccc21)N1CCCCC1	D1 antag -35 (no result: D1 PAM)
O=C(N/N=C/c1cc(Br)cc(Br)c1O)c1ccncc1	D1 ag 53.5
CCN(CC)c1nc2c(c(=O)[nH]c(=O)n2C)n1CCOc1ccccc1	D1 PAM 35.0
CN1CCN(c2oc(COc3ccc(-c4ccccc4)cc3)nc2C#N)CC1	D1 antag -35
CCOc1cccc(C2c3c(oc4ccc(F)cc4c3=O)C(=O)N2CCOC)c1 (configuration not stated)	none
O=C(O)C1CCN(c2nc(-c3ccccc3)c3cc(Br)ccc3n2)CC1	none
CCCCN(C)CCCNC(=O)c1cn(CC)c2ccc(S(=O)(=O)N3CCOCC3)cc2c1=O	D1 antag -32
COc1cc(C(=O)Nc2cccc(NC(=O)c3ccccc3)c2)cc(OC)c1OC	none
COc1ccc(S(=O)(=O)N2CCCC(C(=O)O)C2)cc1 (configuration not stated)	none
COc1cn(-c2ccccc2)nc1C(=O)Nc1ccccc1	none
COc1cc(Cn2c(=O)oc3ccc(C)cc32)ccc1OC(C)C	D1 antag -33
S=C(Nc1ccc2nsnc2c1)N1CCCCCC1	none
O=C(NCCS(=O)(=O)NCc1ccccc1Cl)c1ccc2c(c1)OCO2	D1 antag -35.1
O=C(Nc1ccc(Nc2ccccc2)cc1)c1ccc(F)cc1	none
O=Cc1ccccc1OCCOc1ccc([N+](=O)[O-])cc1	D1 antag -31
Oc1c(CN2CCCC(C(F)(F)F)C2)cc(Cl)c2ccccc12 (configuration not stated)	none
O=C(Nc1ccccc1N1CCOCC1)c1cccnc1	D1 antag -79.4
Cc1nn(C)c2c1c(C(F)(F)F)cc(=O)n2CC(=O)N1CCC(C)CC1	none
